Experimental data taken from PubChem BioAssay (NCI).
Compounds without any hit were thinned out: in the full panel of roughly 83,000, 20% have a hit.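 Compound tested at a single concentration for 48 hours in 96-well plates; a percent growth value below 10 was scored as active.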 Active and inactive are the calls of the source.

test system: HL-60(TB) leukemia; test: NCI-60 one-dose screen, 48 h (100 = growth as untreated, 0 = no growth, -100 = all killed); conditions: 10 µM unless noted

CC1(C)CC[C@]2(C(=O)O)CC[C@]3(C)C(=CC[C@@H]4[C@@]5(C)C[C@@H](Cc6cn([C@@H]7O[C@H](CO)[C@@H](O)[C@H](O)[C@H]7O)nn6)[C@H](O)C(C)(C)[C@@H]5CC[C@]43C)[C@@H]2C1 was tested. Which growth did it give?
Its growth is 93.4% (inactive).

For O=C1Nc2cc(-c3ccc(O)cc3)ccc2/C1=C/c1ccc[nH]1, which growth is on record?
Its growth is -8.12% (active).

With Cc1cc(C)c(/C=C2\C(=O)Nc3ccc(NC(=O)CCCCCCC(=O)NO)cc32)[nH]1 as the compound, how does the growth read?
The growth was 19.4% (inactive).

COc1cc(OC)cc(-c2n/c(=C\c3c(O)[nH]c4ccc(OC)cc34)cc3c2=Nc2ccccc2-3)c1 was tested. Which growth did it give?
The growth was 80% (inactive).

For Clc1c(Cl)[n+](Cc2ccc3ccccc3c2)cn1Cc1ccc2ccccc2c1, which growth is on record?
The growth was -54.7% (active).

With O=C(Nc1cccc(Cl)c1)Nc1ncc(CCNc2ncnc3ccsc23)s1 as the compound, how does the growth read?
Its growth is 8.72% (active).

Which growth does the source give for COc1cccc(-c2nc3occn3c2-c2ccnc(NCCNS(=O)(=O)c3cccc4ccccc34)n2)c1 here?
The growth was 121% (inactive).

c1ccc(CCNc2ncnc3[nH]ncc23)cc1 was tested. Which growth did it give?
Its growth is 79.6% (inactive).

With C#C[C@]1(O)CCC2C3CCc4cc(OC5CCCC5)ccc4C3CC[C@@]21C (stereo not given in full) as the compound, how does the growth read?
Its growth is 77% (inactive).

With COc1c(B(O)O)cccc1-c1cc(C)c2c(ccc3[nH]ncc32)n1 as the compound, how does the growth read?
The growth was 23.8% (inactive).

For Cc1nn(-c2ccccc2)c(-n2ccnc2)c1/C=N/Nc1nc(-c2ccc(F)cc2)cs1, which growth is on record?
The growth was 94.4% (inactive).

Which growth does the source give for CNc1ccc(CSc2ccc(Cl)cc2)cc1 here?
The growth was 5.59% (active).

For O=C(/C=C/c1ccc(Cl)cc1)c1ccc(Nc2ccnc3cc(Cl)ccc23)cc1, which growth is on record?
The growth was 23.2% (inactive).

For CC(CN1CCCCC1)C(=O)c1ccccc1 (stereo not given), which growth is on record?
The growth was 103% (inactive).

For CN(Cc1ccccc1)c1nc(Cl)c(C2CC(c3ccccc3)=NN2c2ccccc2)s1 (stereo not given), which growth is on record?
Its growth is 100% (inactive).

COc1ccc(/C=C2\Oc3cc(OCCCN4CCCC4)ccc3C2=O)cc1 was tested. Which growth did it give?
Its growth is 94.7% (inactive).

CC(C)n1c2ccc(Br)cc2c2c3c(c4c5ccccc5ccc4c21)C(=O)NC3=O was tested. Which growth did it give?
The growth was 100% (inactive).

With CC(C)(C)OC(=O)N1C/C(=C\c2cccs2)C(=O)/C(=C/c2cccs2)C1 as the compound, how does the growth read?
Its growth is 96.7% (inactive).

CCOC(=O)Cc1cnc(N/N=C(\C)c2cc3ccccc3o2)s1 was tested. Which growth did it give?
The growth was 65.2% (inactive).

CC(C)(C)c1cc(C(=O)N2CCC(C(=O)NCCN)CC2)cc(C(C)(C)C)c1 was tested. Which growth did it give?
Its growth is 90.5% (inactive).

Cc1ccc(S(=O)(=O)N/N=C\c2cc(Cl)ccc2O)cc1 was tested. Which growth did it give?
Its growth is 91.7% (inactive).

How did the growth turn out when CC(C)(C)CC(C)(C)c1ccc(OCCOCC[N+](C)(C)Cc2ccccc2)cc1 was run?
The growth was -63.5% (active).

For COc1ccc(/C=C2/C(=O)N=C3N2NC(c2ccccc2)=CN3c2ccccc2)cc1, which growth is on record?
The growth was 101% (inactive).

How did the growth turn out when COc1ccc2c(c1)nnc1c3cccnc3[nH]c21 was run?
The growth was -31.4% (active).

Which growth does the source give for Cc1cc(C)c(C(=O)c2cccs2)c(C)c1 here?
Its growth is 98.3% (inactive).
